The results in this text go back to ChEMBL document CHEMBL1961873, “Compounds: GSK PKIS; Assays: Nanosyn kinase panel” (2012).

For test [1], the target named is High affinity nerve growth factor receptor (Homo sapiens) (UniProt P04629). The settings on record: at 1 µM.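 Note: each value is the mean percent inhibition of TRKA.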
The target of test [2] is BDNF/NT-3 growth factors receptor (Homo sapiens) (UniProt Q16620). The settings on record: at 0.1 µM.
For test [3] the target is unchanged. The settings on record: at 1 µM.
Test [4] addresses NT-3 growth factor receptor (Homo sapiens) (UniProt Q16288). The settings on record: at 0.1 µM.
Test [5] shares this target. As to conditions: at 1 µM.
The target of test [6] is T1, Tyrosine-protein kinase TXK (Homo sapiens) (UniProt P42681).
T1 sequence (whole entry): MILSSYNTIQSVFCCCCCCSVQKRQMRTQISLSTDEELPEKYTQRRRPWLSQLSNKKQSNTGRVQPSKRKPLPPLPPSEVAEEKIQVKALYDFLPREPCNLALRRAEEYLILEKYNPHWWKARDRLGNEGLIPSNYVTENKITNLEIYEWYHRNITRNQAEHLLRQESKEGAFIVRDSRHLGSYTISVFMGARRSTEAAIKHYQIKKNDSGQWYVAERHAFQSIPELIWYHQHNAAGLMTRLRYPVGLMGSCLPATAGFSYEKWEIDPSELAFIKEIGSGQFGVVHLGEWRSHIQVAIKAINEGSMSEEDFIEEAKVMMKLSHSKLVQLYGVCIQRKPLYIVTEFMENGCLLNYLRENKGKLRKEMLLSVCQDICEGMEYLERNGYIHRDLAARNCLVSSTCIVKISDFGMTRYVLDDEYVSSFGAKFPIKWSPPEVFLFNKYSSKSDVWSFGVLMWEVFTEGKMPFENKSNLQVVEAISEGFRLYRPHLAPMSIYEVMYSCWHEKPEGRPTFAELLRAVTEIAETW
The settings on record: at 0.1 µM.

Test [7] concerns the target T1, Tyrosine-protein kinase TXK (Homo sapiens). The settings on record: at 1 µM.
The target in test [8] is Non-receptor tyrosine-protein kinase TYK2 (Homo sapiens) (UniProt P29597). The settings on record: at 0.1 µM.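 Note: each value is a mean of the inhibition readings.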
Non-receptor tyrosine-protein kinase TYK2 (Homo sapiens), sequence (P29597 whole entry): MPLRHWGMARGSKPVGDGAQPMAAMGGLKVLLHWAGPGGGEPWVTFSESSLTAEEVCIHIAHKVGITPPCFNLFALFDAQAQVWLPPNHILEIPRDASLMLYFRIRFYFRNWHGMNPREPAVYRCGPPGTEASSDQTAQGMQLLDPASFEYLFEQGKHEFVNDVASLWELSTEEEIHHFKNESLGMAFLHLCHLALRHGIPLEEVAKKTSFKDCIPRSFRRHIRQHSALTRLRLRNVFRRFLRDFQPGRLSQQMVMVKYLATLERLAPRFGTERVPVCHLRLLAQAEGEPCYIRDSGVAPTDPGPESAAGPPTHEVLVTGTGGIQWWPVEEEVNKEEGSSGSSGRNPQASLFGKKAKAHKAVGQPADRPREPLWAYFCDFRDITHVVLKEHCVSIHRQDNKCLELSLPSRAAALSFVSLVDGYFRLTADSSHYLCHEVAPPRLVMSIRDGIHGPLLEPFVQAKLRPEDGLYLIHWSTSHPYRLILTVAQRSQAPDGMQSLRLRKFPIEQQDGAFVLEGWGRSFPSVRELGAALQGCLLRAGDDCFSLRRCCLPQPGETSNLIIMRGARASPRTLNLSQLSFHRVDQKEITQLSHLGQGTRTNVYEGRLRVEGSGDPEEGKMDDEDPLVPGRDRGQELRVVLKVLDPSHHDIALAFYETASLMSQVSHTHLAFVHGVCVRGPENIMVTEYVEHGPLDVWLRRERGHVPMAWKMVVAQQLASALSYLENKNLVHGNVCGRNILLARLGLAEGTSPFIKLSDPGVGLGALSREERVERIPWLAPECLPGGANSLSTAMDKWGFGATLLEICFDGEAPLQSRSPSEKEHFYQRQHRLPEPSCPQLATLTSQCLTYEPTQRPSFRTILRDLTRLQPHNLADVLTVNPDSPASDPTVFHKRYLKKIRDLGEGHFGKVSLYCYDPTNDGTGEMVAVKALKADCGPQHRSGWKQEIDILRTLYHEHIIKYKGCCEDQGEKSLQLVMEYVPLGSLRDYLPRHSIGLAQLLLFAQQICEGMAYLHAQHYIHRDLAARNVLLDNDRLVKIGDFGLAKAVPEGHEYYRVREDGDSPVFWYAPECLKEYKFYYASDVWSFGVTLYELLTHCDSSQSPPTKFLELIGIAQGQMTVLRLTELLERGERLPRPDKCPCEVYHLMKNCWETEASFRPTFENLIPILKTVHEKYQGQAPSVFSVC
For test [9], the target named is T2, Dual specificity protein kinase TTK (Homo sapiens) (UniProt P33981).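 Note: reported figures are mean TTK inhibition at 1 µM.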
T2 sequence (whole entry): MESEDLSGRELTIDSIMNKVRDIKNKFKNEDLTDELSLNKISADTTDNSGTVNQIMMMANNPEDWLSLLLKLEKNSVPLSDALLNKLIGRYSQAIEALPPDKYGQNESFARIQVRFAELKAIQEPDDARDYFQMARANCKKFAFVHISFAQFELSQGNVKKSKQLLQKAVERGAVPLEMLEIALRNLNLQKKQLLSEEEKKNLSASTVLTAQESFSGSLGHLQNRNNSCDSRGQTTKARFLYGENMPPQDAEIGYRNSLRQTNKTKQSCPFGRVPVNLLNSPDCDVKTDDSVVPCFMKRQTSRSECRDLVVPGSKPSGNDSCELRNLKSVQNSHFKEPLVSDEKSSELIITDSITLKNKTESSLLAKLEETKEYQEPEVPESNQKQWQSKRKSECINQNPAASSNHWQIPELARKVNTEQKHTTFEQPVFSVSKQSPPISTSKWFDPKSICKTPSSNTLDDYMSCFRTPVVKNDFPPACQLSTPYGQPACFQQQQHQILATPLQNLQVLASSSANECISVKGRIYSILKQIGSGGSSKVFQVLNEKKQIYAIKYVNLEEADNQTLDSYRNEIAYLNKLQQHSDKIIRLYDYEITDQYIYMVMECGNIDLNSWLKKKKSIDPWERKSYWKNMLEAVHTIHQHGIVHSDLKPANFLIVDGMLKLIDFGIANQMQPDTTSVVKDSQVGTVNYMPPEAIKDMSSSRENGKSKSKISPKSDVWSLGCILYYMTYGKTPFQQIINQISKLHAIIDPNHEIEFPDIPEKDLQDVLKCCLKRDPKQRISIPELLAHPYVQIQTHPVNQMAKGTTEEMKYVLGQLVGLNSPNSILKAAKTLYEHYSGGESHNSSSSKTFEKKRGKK
The settings on record: at 1 µM.

Test [10] has as its target T3, Aurora kinase A (Homo sapiens) (UniProt O14965).
T3 sequence (whole entry): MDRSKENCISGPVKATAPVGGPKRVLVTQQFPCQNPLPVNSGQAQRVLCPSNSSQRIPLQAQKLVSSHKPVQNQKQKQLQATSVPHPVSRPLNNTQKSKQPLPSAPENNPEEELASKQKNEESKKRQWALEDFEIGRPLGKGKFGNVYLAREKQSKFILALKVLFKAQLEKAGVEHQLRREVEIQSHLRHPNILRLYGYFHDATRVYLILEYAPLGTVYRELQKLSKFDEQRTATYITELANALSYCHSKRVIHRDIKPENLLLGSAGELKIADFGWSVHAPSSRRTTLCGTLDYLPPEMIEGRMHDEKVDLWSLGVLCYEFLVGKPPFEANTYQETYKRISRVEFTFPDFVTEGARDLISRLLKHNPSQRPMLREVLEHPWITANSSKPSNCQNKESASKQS
The settings on record: at 0.1 µM.

Test [11] has as its target T3, Aurora kinase A (Homo sapiens). The settings on record: at 1 µM.
The target of test [12] is Aurora kinase B (Homo sapiens) (UniProt Q96GD4). The settings on record: at 0.1 µM.
Aurora kinase B (Homo sapiens), sequence (Q96GD4 whole entry): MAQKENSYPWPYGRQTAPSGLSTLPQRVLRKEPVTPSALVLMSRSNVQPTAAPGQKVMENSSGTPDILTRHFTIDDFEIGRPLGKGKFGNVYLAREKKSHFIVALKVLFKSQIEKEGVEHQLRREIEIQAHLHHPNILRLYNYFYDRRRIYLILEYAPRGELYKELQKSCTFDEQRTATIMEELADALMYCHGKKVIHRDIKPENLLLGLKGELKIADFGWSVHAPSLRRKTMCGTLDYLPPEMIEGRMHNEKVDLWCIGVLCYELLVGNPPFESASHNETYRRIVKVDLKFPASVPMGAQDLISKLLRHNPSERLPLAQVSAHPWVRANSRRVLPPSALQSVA
Test [13] has the same target. As to conditions: at 1 µM.
The target of test [14] is T4, Aurora kinase C (Homo sapiens) (UniProt Q9UQB9).
T4 sequence (whole entry): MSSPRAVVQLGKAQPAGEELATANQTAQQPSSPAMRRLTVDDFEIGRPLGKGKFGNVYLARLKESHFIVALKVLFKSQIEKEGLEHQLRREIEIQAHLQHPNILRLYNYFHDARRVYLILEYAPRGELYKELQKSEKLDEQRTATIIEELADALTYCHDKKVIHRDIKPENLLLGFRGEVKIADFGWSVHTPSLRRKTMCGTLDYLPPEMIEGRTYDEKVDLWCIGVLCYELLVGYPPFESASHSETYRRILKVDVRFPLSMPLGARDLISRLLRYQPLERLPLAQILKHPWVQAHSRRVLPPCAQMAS
As to conditions: at 0.1 µM.

For test [15], the target named is T4, Aurora kinase C (Homo sapiens). The settings on record: at 1 µM.
The target of test [16] is Serine/threonine-protein kinase 10 (Homo sapiens) (UniProt O94804). The settings on record: at 0.1 µM.
Serine/threonine-protein kinase 10 (Homo sapiens), sequence (O94804 whole entry, looked up): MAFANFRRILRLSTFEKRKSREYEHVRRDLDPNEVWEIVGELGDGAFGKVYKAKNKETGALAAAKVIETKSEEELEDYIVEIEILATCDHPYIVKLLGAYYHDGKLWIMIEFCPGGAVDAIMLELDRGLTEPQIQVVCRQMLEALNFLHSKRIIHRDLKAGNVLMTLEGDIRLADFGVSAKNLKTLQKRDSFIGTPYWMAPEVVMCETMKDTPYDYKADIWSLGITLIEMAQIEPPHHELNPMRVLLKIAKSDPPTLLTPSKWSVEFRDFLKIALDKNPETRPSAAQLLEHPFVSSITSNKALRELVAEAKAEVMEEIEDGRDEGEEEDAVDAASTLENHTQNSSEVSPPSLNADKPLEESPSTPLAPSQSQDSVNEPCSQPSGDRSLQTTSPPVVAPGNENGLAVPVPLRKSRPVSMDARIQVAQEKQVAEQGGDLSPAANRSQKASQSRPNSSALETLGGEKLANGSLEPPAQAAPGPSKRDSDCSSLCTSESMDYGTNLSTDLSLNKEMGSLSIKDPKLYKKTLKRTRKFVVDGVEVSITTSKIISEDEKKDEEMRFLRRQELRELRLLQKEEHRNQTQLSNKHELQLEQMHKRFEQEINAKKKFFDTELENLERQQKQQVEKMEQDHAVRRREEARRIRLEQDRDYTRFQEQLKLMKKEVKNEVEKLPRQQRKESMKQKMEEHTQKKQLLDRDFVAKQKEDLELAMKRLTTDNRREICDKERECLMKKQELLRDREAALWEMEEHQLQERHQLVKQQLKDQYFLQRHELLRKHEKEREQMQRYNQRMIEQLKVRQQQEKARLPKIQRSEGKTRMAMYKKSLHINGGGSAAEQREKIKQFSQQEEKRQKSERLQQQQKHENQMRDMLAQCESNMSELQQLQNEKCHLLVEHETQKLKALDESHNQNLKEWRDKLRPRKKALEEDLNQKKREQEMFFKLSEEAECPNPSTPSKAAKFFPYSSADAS
For test [17] the target is unchanged. As to conditions: at 1 µM.
In test [18] the target is T5, Mitogen-activated protein kinase kinase kinase kinase 2 (Homo sapiens) (UniProt Q12851).
T5 sequence (whole entry): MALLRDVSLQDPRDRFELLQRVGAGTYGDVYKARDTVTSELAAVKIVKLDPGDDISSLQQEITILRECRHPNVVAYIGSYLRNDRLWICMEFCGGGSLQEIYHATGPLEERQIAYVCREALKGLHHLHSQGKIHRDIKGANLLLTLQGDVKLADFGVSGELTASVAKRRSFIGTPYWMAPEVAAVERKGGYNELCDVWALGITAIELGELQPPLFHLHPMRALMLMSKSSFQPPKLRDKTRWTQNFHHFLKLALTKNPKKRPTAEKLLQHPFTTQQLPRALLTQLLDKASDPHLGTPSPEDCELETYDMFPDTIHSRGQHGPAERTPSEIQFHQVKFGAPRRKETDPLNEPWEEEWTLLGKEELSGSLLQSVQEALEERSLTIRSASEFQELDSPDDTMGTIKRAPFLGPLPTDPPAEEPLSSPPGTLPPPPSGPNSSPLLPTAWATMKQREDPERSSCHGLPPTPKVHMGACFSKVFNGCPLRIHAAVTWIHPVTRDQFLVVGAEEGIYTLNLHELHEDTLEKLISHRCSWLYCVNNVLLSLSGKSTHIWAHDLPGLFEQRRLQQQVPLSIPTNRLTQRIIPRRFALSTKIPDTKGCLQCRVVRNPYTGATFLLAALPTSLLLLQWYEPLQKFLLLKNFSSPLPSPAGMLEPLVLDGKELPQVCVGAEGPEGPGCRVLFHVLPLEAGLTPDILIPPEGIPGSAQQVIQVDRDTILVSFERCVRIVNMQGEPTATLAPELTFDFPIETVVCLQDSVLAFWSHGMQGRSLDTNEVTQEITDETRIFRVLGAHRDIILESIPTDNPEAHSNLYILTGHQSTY
The settings on record: at 0.1 µM.

In test [19] the target is T5, Mitogen-activated protein kinase kinase kinase kinase 2 (Homo sapiens). As to conditions: at 1 µM.
Test [20] deals with Mitogen-activated protein kinase kinase kinase kinase 4 (Homo sapiens) (UniProt O95819). As to conditions: at 0.1 µM.
Mitogen-activated protein kinase kinase kinase kinase 4 (Homo sapiens), sequence (O95819 2-1239 limits assumed): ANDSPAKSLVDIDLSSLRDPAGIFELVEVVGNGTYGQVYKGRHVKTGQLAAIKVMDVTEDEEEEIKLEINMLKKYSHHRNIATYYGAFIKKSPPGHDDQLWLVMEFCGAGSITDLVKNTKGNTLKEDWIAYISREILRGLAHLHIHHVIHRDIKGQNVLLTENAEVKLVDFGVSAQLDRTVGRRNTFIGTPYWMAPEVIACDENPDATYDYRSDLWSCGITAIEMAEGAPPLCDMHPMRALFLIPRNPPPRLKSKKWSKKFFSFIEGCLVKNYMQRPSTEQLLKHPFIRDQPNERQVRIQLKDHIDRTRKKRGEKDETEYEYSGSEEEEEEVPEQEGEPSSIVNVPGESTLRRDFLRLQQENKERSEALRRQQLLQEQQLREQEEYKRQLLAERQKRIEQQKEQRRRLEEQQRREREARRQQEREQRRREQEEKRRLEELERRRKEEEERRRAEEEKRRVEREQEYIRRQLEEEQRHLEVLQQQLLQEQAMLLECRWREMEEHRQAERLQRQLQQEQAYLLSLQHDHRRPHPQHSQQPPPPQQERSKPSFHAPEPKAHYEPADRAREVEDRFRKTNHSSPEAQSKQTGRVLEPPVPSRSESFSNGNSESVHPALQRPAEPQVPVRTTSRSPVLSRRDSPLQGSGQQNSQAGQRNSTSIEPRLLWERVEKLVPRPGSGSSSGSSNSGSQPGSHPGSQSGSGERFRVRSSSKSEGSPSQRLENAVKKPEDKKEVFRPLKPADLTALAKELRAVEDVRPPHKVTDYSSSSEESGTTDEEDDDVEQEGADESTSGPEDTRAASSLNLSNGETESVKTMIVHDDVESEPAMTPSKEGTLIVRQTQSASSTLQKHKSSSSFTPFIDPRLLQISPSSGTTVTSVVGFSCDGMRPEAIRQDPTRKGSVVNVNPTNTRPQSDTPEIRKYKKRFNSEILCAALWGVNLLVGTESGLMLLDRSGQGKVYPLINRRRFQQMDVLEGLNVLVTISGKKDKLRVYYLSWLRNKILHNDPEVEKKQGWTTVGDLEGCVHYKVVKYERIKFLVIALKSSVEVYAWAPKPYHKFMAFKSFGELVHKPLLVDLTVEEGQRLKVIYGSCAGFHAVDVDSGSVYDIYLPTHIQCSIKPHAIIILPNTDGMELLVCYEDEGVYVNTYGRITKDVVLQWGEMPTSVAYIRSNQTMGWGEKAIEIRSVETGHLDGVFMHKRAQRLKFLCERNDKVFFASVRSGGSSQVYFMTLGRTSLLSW

The structures appear in SMILES notation.

NT-3 growth factor receptor (Homo sapiens), sequence (Q16288 32-839 limits assumed): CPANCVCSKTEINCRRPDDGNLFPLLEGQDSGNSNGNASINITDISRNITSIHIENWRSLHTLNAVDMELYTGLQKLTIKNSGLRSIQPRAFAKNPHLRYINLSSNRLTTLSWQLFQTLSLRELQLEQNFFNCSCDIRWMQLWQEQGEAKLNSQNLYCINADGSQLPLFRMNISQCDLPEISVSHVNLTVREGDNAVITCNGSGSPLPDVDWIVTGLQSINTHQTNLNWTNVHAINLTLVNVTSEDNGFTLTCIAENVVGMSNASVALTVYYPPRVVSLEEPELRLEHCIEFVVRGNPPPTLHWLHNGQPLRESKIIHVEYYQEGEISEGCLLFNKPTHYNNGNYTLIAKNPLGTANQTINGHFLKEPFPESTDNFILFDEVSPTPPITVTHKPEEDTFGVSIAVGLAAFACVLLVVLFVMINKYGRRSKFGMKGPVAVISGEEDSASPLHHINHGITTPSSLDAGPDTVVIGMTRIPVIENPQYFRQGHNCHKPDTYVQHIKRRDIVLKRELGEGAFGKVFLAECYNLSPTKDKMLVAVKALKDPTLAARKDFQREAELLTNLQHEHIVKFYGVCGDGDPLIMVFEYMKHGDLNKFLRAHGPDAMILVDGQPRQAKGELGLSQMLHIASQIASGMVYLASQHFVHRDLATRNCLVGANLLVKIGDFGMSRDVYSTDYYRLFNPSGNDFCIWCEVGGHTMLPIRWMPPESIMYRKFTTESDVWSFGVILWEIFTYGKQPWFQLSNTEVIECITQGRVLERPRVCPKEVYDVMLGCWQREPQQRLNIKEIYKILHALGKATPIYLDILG

For orientation: inhibition means the change of the read-out against control, counted positive when it falls. In the case of `O=C(O[C@H]1CN[C@H](C#Cc2cc3ncnc(Nc4ccc(OCc5cccc(F)c5)c(Cl)c4)c3s2)C1)N1CCOCC1`, the inhibition in [1] stood at 0.52%; in [2], 3.03%; in [3] it was 5.79%; in test [4] it was 2.99%; in test [5] it was 7.73%; in [6], 1.89%. Moreover, the inhibition in test [7] is 1.16%; in [8] it was -6.96%; in test [9], 13%; in [10] it was 1.79%; in test [11], 7.57%; in test [12] it was 3.72%. Also, the inhibition is 9.81% in test [13]; 1.9% in [14]; 5.83% in [15]; 9.8% in test [16]; 19% in test [17]; 1.53% in test [18]. The inhibition worked out at 0.84% in test [19] and 5.04% in [20].
With `CCS(=O)(=O)c1ccc(OC)c(Nc2ncc(-c3cccc(C(C)=O)c3)o2)c1`, the inhibition came to 9.16% in [1]; 4.28% in test [2]; 20.5% in [3]; 4.38% in [4]; 29.4% in test [5]; 13% in [6]. For the same compound, the inhibition in test [7] is 50.5%; in test [8], -3.16%; in [9] it was 8.55%; in [10], 2.45%; in [11] it was 15.3%; in test [12], 3.08%. Also, the inhibition in test [13] was 6.28%; in test [14], 4.6%; in test [15] it was -0.45%; in [16], 6.16%; in test [17] it was 9.95%; in [18] it was -0.26%. In addition, the inhibition was 3.22% in test [19] and 3.37% in test [20].
In the case of `CN1CCC(n2cnc(-c3ccc(F)cc3)c2-c2ccnc(NCCO)n2)CC1`, the inhibition is 2.02% in test [1]; 2.35% in test [2]; 6.67% in test [3]; 4.76% in [4]; 5.91% in [5]; 2.5% in test [6]. Further, the inhibition in [7] was 2.52%; in test [8], -3.21%; in test [9] it was 2.05%; in [10], 1.7%; in test [11] it was 9.26%; in test [12], 4.23%. Also, the inhibition in test [13] is 4.96%; in test [14], 1.22%; in [15], -3.16%; in [16] it was 4.56%; in [17], 8.57%; in test [18], 1.01%. Besides, the inhibition was found to be 1.59% in test [19] and 7.52% in test [20].
As for `NC(=O)c1ccc2c(-c3ccnc(NCCCO)n3)c(-c3ccc(F)cc3)nn2c1`, the inhibition in test [1] stood at 2.24%; in test [2], 3.11%; in [3], 2.83%; in test [4], 3.99%; in test [5], 2.98%; in test [6], 9.73%. Besides, the inhibition in test [7] is 38.4%; in test [8] it was -3.98%; in test [9], 12.1%; in test [10], 1.36%; in test [11] it was 3.29%; in [12], 2.54%. The inhibition in [13] is 0.26%; in [14], 0.74%; in [15] it was 6.84%; in [16], 5.04%; in [17], 12.3%; in test [18], 1.47%. Besides, the inhibition in test [19] amounted to 7.29%; in test [20] it was 9.85%.
Turning to `CS(=O)(=O)CCNCc1ccoc1-c1ccc2ncnc(Nc3ccc(OCc4ccccc4)cc3)c2c1`, the inhibition in test [1] came out at 1.88%; in [2] it was 1.72%; in test [3], 4.41%; in test [4], 2.02%; in test [5], 1.74%; in [6] it was 0.41%. For the same compound, the inhibition in [7] was 1.96%; in test [8] it was 1.14%; in [9], 5.58%; in test [10], 3.55%; in [11] it was 5.63%; in test [12], 0.11%. Further, the inhibition was 8.33% in test [13]; 3.25% in [14]; 9.46% in [15]; -0.07% in test [16]; 3.99% in test [17]; 1.72% in test [18]. Further, the figures for the inhibition in test [19] and in test [20] were 1.42% and 0.34%, respectively.
Turning to `COc1cccc(-n2ncc3c(N/N=C/c4ccc(C(=O)NCCN(C)C)cc4)ncnc32)c1`, the inhibition turned out to be 12.1% in test [1]; 5.53% in [2]; 26.5% in test [3]; 3.96% in test [4]; 20.7% in test [5]; 7.49% in test [6]. Moreover, the inhibition in [7] was 29.4%; in test [8] it was -5.03%; in [9] it was 11.6%; in test [10] it was 8.37%; in test [11] it was 62.7%; in test [12], 7.23%. The inhibition in test [13] was 38.6%; in test [14] it was 5.58%; in [15], 57%; in test [16] it was 23%; in test [17] it was 61.2%; in test [18], 3.89%. The inhibition turned out to be 21.8% in test [19] and 31.3% in [20].
